Screen size: about 190,000 compounds; about 930 (0.49%) were called active. This is one part of the list. Measured potencies and affinities stand elsewhere. Values without a mark were called inactive.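 Rule for the calls: active = z-score of insulin promoter reporter brightness in nuclei below -3 at 5 µM, with at least 500 cells counted; inconclusive = wells with under 500 cells, flagged as toxic or sparse; inactive = the rest.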

This assay in a line: insulin promoter down-regulators in MIN6 cells, imaging, high-content screening, mouse beta cells (AID 1628). Particulars: MIN6 insulin promoter GFP reporter, at 5 µM, stronger effect = lower value.
In the case of `COCCNC(=O)/C(=C/c1ccccc1Cl)c1ccccc1`, the z-score is -5.46 (active). The value for `COc1cccc(-c2cc(C(=O)Nc3ccc4c(c3)OCCO4)c3ccccc3n2)c1` was -4.93 (active). The value for `Cc1ccc(C(=O)SC2=NCCS2)cc1` was 1.97; that for `Cc1cc(C)nc(SCc2ccc(C(=O)N/N=C/c3cccc(O)c3O)cc2)n1` was -3.45 (active). For `COc1ccc(-c2csc(N(CCCN(C)C)C(=O)c3cccs3)n2)cc1` the value was -4.21 (active); for `COc1ccc(CN2CCN(c3ccccn3)CC2)cc1OCc1ccccc1`, -8.87 (active). Turning to `CCc1c(C(=O)Nc2ccncc2)csc1C`, the z-score is -4.62 (active). The value for `Nc1c(C(=O)c2ccccc2)sc2nsc(SCCN3CCCC3)c12` was 6.03; that for `CSc1ccc(NC(=O)Nc2cccn(Cc3ccccc3)c2=O)cc1` was -5.72 (active). The value for `CC1CCc2c(sc3nn[nH]c(=O)c23)C1` (stereo not given) was 4.24.

Regarding `CCN1C(=O)CSc2ccc(C(=O)NCc3ccccc3OC)cc21`, the z-score was 3.1. The value for `O=C(CSc1nnc(SCc2ccc(Cl)cc2)s1)N1CCOCC1` was -0.99; that for `COc1ccc(C(=O)Nn2cnnc2)cc1OC` was 4.36; that for `CCOCCCNc1nc2c(C)cccn2c(=O)c1/C=C1\SC(=S)N(CC(C)C)C1=O` was 4.38. For `Cc1nc2[nH]c(=O)c3c(n2n1)NC1=C(C(=O)CC(C)(C)C1)C3c1ccccc1` (stereo not given) the value was -4.42 (active). For `Cc1ccc(N2CCN(C3=NC(=O)/C(=C\c4cccs4)S3)CC2)cc1` the value was -4.27 (active); for `CC(C)N1CC=C2C(C#N)=C(N)C(C#N)(C#N)[C@H](c3ccoc3)[C@H]2C1`, 9.66. On to `CC(C)(C)NC(=O)CSc1n[nH]c(=O)n1-c1ccccc1`, for which the z-score was 2.5. For `CCCNc1c(F)c(F)c2c(C)c3ccccc3nc2c1F` the value was 5.94. For `COc1ccc(N(CC(=O)Nc2cc(OC)ccc2OC)S(C)(=O)=O)cc1` the value was 0.8; for `COc1ccc(-c2c[n+](CC(=O)N3c4ccccc4Sc4ccccc43)c3n2CCC3)cc1`, -3.33 (active); for `CCC(=O)Oc1ccc(C(=O)Nc2c[nH]c(=O)[nH]c2=O)cc1`, -5 (active). Turning to `Cc1cccc(C2C3=C(Nc4[nH]n(-c5ccccc5)c(=O)c42)c2ccccc2C3=O)c1` (stereo not given), the z-score is -4.1 (active). For `CCN(CC)CCCNc1nc2cc(OC)c(OC)cc2c2nc(-c3cccnc3)nn12` the value was -3.38 (active); for `Cc1nc([N+](=O)[O-])c(N2CCN(Cc3ccccc3)CC2)n1Cc1ccccc1`, -3.12 (active); for `COC(=O)CN(C(=O)CSc1nnc(-c2cccc(OC)c2)o1)c1ccc(OC)cc1`, -0.85. For `Cc1cc(=O)oc2cc(OC(=O)c3ccccc3)ccc12` the value was -0.09; for `Fc1ccc(-c2nnc3ccc(N4CCc5ccccc5C4)nn23)cc1`, -3.5 (active). For `COc1ccccc1C(=O)NNC(=O)C(=O)NC(C)(C)C` the value was 3.28; for `c1nc(N2CCNCC2)c2sc3nc(N4CCOCC4)c4c(c3c2n1)CCC4`, -3.71 (active); for `CCN(CC)CCN1C(=O)c2oc3ccccc3c(=O)c2C1c1ccccc1` (stereo not given), 3.66. In the case of `O=C1/C(=N\S(=O)(=O)c2cccs2)C([n+]2cccc(Cc3ccccc3)c2)=C([O-])c2ccccc21`, the z-score was 6.82. The value for `COc1ccccc1Nc1nc(Cl)c(C=O)s1` was 3.19; that for `CCN(CC)c1ccc(/C=N/N2CCN(Cc3ccc(Cl)cc3)CC2)c(O)c1` was -5.88 (active); that for `O=C(NC1CC1)C1CCCN1C(=O)NC1CCCCC1` (stereo not given) was 2.65. For `COc1ccc(N2CCN(C(=O)C3CCC(Cn4c(=S)[nH]c5ccccc5c4=O)CC3)CC2)cc1` (stereo not given) the value was -3.35 (active). With `N#C/C(=C\c1ccc(N2CCOCC2)o1)C(=O)NCCc1ccccc1`, the z-score is 4.72. `C=CCSc1nnc(NC(=O)c2cccc(S(=O)(=O)N3CCOCC3)c2)s1`: the z-score was 3.22. Regarding `Cn1c(=O)n(Cc2ccccc2F)c(=O)c2c1nc1n2CCN1Cc1ccco1`, the z-score was 2.8. For `Cc1ccc(S(=O)(=O)N(C)c2ccc(C(=O)N3CCCCC3)cc2)cc1` the value was -5.08 (active). On to `CN(C)c1ccc(C(=O)N/N=C/c2cc(Br)cc(Br)c2O)cc1`, for which the z-score was 4.65. The value for `O=C(c1ccccn1)N1CCN(S(=O)(=O)c2ccc3ccccc3c2)CC1` was 3.58; that for `Cc1nc2ccc(NC(=O)c3cc(S(=O)(=O)N4CCOCC4)ccc3C)cc2s1` was -3 (active).

For the compound `COc1cc(OC)c2c(-c3ccccc3)cc(=O)oc2c1`, the z-score was -1.04.

As for `Cc1ccccc1-n1ncc2c(SCC(=O)NCc3cccs3)ncnc21`, the z-score was 3.57. Regarding `CCN(CC)c1ccc(/C=C(/C#N)C(=O)NC(C)C)o1`, the z-score was 6.43. Consider `Cc1cc2oc(=O)cc(CN3CCN(S(=O)(=O)c4ccc5c(c4)OCCO5)CC3)c2cc1C`, for which the z-score is -4.33 (active).

As for `Cc1ccc(-c2ccc(/C=C(\C#N)C(=O)Nc3cc(C)nn3-c3ccccc3)o2)cc1`, the z-score is 3.08. The value for `CSc1ccccc1C(=O)NC1CCCC1` was -5.87 (active); that for `Cc1ccc2[nH]c3c(N4CCCCCC4)ncnc3c2c1` was -3.59 (active). For `COc1ccc(NC(=O)C2CCN(Cc3cnn(-c4ccccc4)c3-n3cccc3)CC2)cc1OC` the value was -4.57 (active). The value for `Cc1cccc(NC(=O)/C=C/c2ccc([N+](=O)[O-])s2)c1` was 9.92.

Turning to `NC(=O)CCN1CCN(CCOC2Cc3cc(Cl)ccc3Sc3ccccc32)CC1` (stereo not given), the z-score is -4.24 (active). Regarding `CCN(CC)CCN(Cc1cc2ccc(C)cc2[nH]c1=O)C(=O)NC1CCCCC1`, the z-score is -4.95 (active).

Regarding `CCOC(=O)c1cc2c(ccn2C)n1CC(=O)N1CCC(Cc2ccccc2)CC1`, the z-score is -3.62 (active).

`CCc1c(C(=O)NC2CCCCC2)[nH]c(C)c1C(C)=O`: the z-score was 3.85.

`COc1cc([C@@H]2[C@H]3CNCC=C3C(C#N)=C(N)C2(C#N)C#N)ccc1OC(C)C`: the z-score was 3.59. For `Cc1nc2ccccc2nc1N/N=C/c1ccc(O)cc1O` the value was -3.3 (active). The value for `Cc1nnc(SCC2=C(C(=O)O)N3C(=O)C(NC(=O)Cn4nc(C)c(Cl)c4C)C3SC2)s1` (stereo not given) was 1.08; that for `Nc1c(C(=O)Nc2nc3ccccc3s2)sc2nc(-c3cccs3)ccc12` was 5.64. The value for `COc1cccc(-c2nc(N3CCCCC3C)c3ccccc3n2)c1O` (stereo not given) was -3.15 (active); that for `CCOc1ccccc1CNC(=O)c1cn(C)c(=O)c2c1c1ccccc1n2C` was 1.59. With `C=CCc1ccccc1OCC(O)CN1CCN(CCN2C(=O)c3cccc4cccc(c34)C2=O)CC1` (stereo not given), the z-score was -5.75 (active). For `O=C(Nc1nc(-c2cccs2)cs1)c1ccc(Cl)s1` the value was -3.6 (active); for `Cc1nn(C)c(C)c1CNC(=O)c1nn2c(c1Cl)NC(c1cccs1)CC2C(F)(F)F` (stereo not given), -4.07 (active). For `C(=N\Nc1nc(-c2ccccn2)nc2ccccc12)/c1ccccc1` the value was -3.55 (active); for `CCOc1cccc(-c2nn3c(-c4cc(C)[nH]n4)nnc3s2)c1`, 1.99; for `Cc1cccc(OCC2=N/C(=C\N(C)C)C(=O)O2)c1`, 2.11. The value for `CCOC(=O)CNC(=O)c1cn(C)c(=O)c2cc(OC)c(OC)cc12` was 3.18.

`COc1ccc(-c2[nH]ncc2CN(C)Cc2ccccn2)c(OC)c1`: the z-score is -4.89 (active).

Consider `O=S(=O)(NCc1csc(-c2ccccc2)n1)c1ccc(Cl)s1`, for which the z-score was 0.86. As to `O=c1[nH]c(-c2ccccn2)nc2sc(-c3ccccc3)cc12`, the z-score is -6.56 (active). The value for `O=C(c1ccc2c(c1)OCO2)N1CCN(c2ccccn2)CC1` was -5.54 (active); that for `COc1ccc(C)cc1NC(=O)COC(C)=O` was 3.48; that for `CN(C)/C=N/c1sc2c(c1C#N)CCC2` was -0.51. Turning to `C(=N\c1nc2ccccc2[nH]1)/c1cccs1`, the z-score is -1.35. For `COc1ccc(S(=O)(=O)N2CCCCC2)cc1NC(=O)CSc1ncnc2ccccc12` the value was -4.48 (active); for `N#CC(C#N)=C1C=C2C=C(N3CCOCC3)CCC2CC1` (stereo not given), 15.6; for `COc1cc2c3nnc(-c4ccc(F)cc4)c-3cn(Cc3ccc(F)cc3)c2cc1OC`, 6.06.

For the compound `COc1ccc(/C=C2\C(=O)NC(=S)N2C(=O)c2ccc(F)cc2)cc1`, the z-score was 4.23. Consider `Nc1c(C(=O)C2CC2)sc2nc(-c3cccs3)cc(C(F)(F)F)c12`, for which the z-score is 15.5. The value for `CC(C)(C)S(=O)(=O)c1ccccc1C(=O)O` was -1.55. On to `COc1cc(OC)c(OC)cc1/C=C1\Oc2cc(OS(C)(=O)=O)ccc2C1=O`, for which the z-score was 5.02. Turning to `COc1cc(OC)cc(C(=O)N2CCC(N3CCCCCC3)CC2)c1`, the z-score was 1.84. The value for `NCCCC[C@@H]1NC(=O)[C@H](CCC(=O)O)NC(=O)c2cc([N+](=O)[O-])cc(I)c2NCC[C@@H](C(N)=O)NC1=O` was -4.01 (active); that for `CCCN1CC=C2C(C#N)=C(N)C(C#N)(C#N)C(c3cc(OC)ccc3OC)C2C1` (stereo not given) was 15.3. For `COC(=O)c1cc2c(-c3ccccc3)cc3ccccn3c-2c1C(=O)OC` the value was 3.3; for `O=C(N/N=C/c1ccc(O)cc1O)c1ccc(CN2C(=O)c3cccc4cccc2c34)cc1`, -3.91 (active). For `CCCCSc1cc(C)nc2ncnn12` the value was 0.8; for `O=C(NC1CCCC1)c1c[nH]c2ccc(F)cc2c1=O`, -3.28 (active); for `N#Cc1ccc(-c2ccc(Cl)cc2)nc1SCC(=O)c1cccc(Cl)c1`, 6.91.

For the compound `O=C(CSc1nc2[nH]ncc2c(=O)n1-c1ccccc1)NCCc1ccccc1`, the z-score was 2.5.

On to `Cc1ccc(C(OCC(O)CNC(C)c2ccccc2)c2ccccc2)cc1` (stereo not given), for which the z-score is -3.13 (active). For `CC(=O)c1c(C)[nH]c(-c2ccccc2)nc1=S` the value was 5.61. With `COC(=O)c1c[nH]n2c(=O)c(Cc3ccc(F)cc3Cl)c(C)nc12`, the z-score is 3.42.

The values above are taken from PubChem BioAssay AID1628 (Sanford-Burnham Center for Chemical Genomics, 2009).
